Data reported in PubChem BioAssay AID602373 (National Center for Advancing Translational Sciences (NCATS), 2012).
Records with an inconclusive call do not appear. A call without a number means that no potency is given here. Active and inactive are the calls of the source. Calls come from the whole dose curve; as a rule, active = well fitted inhibition curve with a large enough effect; inconclusive = small, poorly fitted or top-dose-only effect; inactive = no such curve, though single readings can be large or run the other way.

Test: qHTS Assay for Inhibitors of Bacillus subtilis Sfp phosphopantetheinyl transferase (PPTase): Hepg2 Assay
Conditions: HepG2 cytotoxicity counter-screen; series mostly up to 46.1 µM
From the text: The covalent attachment of a phosphopantetheinyl (4'-PP) arm to a variety of synthases and other proteins is a key posttranslational protein modification. The 4'-PP is installed on the proteins post-translationally from coenzyme A (CoA) on a conserved serine residue by action of phosphopantetheinyl transferase (PPTase) enzymes. Phosphopantetheinylation is essential for synthase activity, and removal of the PPTase gene precludes natural product synthesis in microorganisms, or in the case of fatty acid biosynthesis, renders the organism unviable. PPTase enzymes belong to a distinct structural superfamily. Within bacteria, these enzymes are grouped into two classes based upon primary structure, the AcpS-Type and Sfp-Type PPTases.
Sfp-type PPTases, corresponding to an activator of surfactin production in Bacillus subtilis, are responsible for modifying type I polyketide and nonribosomal peptide synthases of prokaryotes. Sfp-type PPTases are responsible for the activation of a variety of pathogen-associated virulence factors. Among these compounds are toxins such as mycolactone from Mycobacterium ulcerans, siderophores such as vibriobactin from Vibrio cholerae or mycobactin from Mycobacterium tuberculosis, as well as the mycolic acids which form the waxy cell wall of Mycobacteria. The biosyntheses of these natural products are considered attractive targets for drug design.
In search of small molecule Sfp-PPTase inhibitors, a fluorescence quenching assay was developed for detection of Bacillus subtilis Sfp-PPTase enzymatic activity in a miniaturized high-throughput format. The consensus ybbr acceptor peptide […] was N-terminally labeled with Black Hole Quencher-2 (BHQ-2) and used in combination with rhodamine-labeled coenzyme A as a co-substrate.
Phosphopantetheinyl transfer is a process essential to cellular viability and maintenance in all forms of life. Cell-permeable and stable compounds acting as PPTase inhibitors are anticipated to be growth inhibitory agents. This assay sought to assess the toxicity of test compounds in the HepG2 hepatocarcinoma cells; a human cell line whose use additionally determines the toxicity of test article metabolites.
NIH Chemical Genomics Center [NCGC]
NIH Molecular Libraries Probe Centers Network [MLPCN]
Assay Submitter (PI): Michale Burkart, University of California, San Diego
Test compounds' toxicity was assessed by measuring cellular ATP content using a luciferase-coupled ATP quantitation assay (CellTiter-Glo; Promega, Madison, WI). In this assay, luminescent signal is proportional to amount of ATP, and thus to the number of metabolically competent cells. Briefly, Hepg2 cell suspension (5 uL, 4 x 10^5 cells/mL) was dispensed into 1,536-well tissue-culture treated white/solid bottom assay plates (Greiner Bio-One North America, Monroe, NC) using a Flying Reagent Dispenser (Aurora Discovery, Carlsbad, CA). Cells were incubated at 37 deg C for 6 hr to allow for cell attachment, followed by addition of compounds via pin tool (Kalypsys, San Diego, CA). After compound addition, plates were incubated for 48 hr at 37 deg C. At the end of the incubation period, CellTiter-Glo reagent (5 uL) was added, plates were incubated at room temperature in the dark for 30 min, and the luminescence intensity of each well was determined using a ViewLux plate reader (PerkinElmer, Shelton, CT). The positive control was 92 uM and 41 uM of tetra-N-Octylammonium bromide, and the negative control was DMSO.

Which Potency does the source give for `Cc1ccnc(NC(=S)N2CCN(c3ccc(Br)cc3)CC2)c1` here?
The Potency was “inactive”.

For `Cc1cc(C)nc(NC(=C(C#N)C#N)N2CCN(c3cccc(C(F)(F)F)c3)CC2)c1`, which Potency is on record?
Its Potency is “inactive”.

For `S=C(Nc1cc(Cl)ccn1)N1CCN(c2ccc(Cl)cc2Cl)CC1`, which Potency is on record?
Its Potency is “inactive”.

With `FC(F)(F)c1cc(N2CCN(C(=S)Nc3cc(Cl)ccn3)CC2)cc(C(F)(F)F)c1` as the compound, how does the Potency read?
Its Potency is 15.8 µM (active).

With `Cc1ccnc(NC(=S)NC2CCN(c3cccc(C(F)(F)F)c3)CC2)c1` as the compound, how does the Potency read?
The Potency was “inactive”.

For `Cc1ccnc(N=C(N)N2CCN(c3cccc(C(F)(F)F)c3)CC2)c1`, which Potency is on record?
Its Potency is 28.1 µM (active).

For `Cc1cc(C)nc(NC(=S)N2CCN(c3ccccn3)CC2)c1`, which Potency is on record?
The Potency was “inactive”.

With `Cc1cc(C)nc(NC(=S)N2CCN(c3cc(C(F)(F)F)nc4ccc(C(F)(F)F)cc34)CC2)c1` as the compound, how does the Potency read?
Its Potency is “inactive”.

Which Potency does the source give for `Cc1cc(C)nc(NC(=S)N2CCN(c3ccc4nncn4c3)CC2)c1` here?
Its Potency is “inactive”.

With `CC(Cc1ccccc1)C(=O)Nc1ccc(Cl)cc1C(=O)O` (configuration not stated) as the compound, how does the Potency read?
Its Potency is “inactive”.

For `FC(F)(F)c1cnc(N2CCN(C(=S)Nc3cc(Cl)ccn3)CC2)c(Cl)c1`, which Potency is on record?
The Potency was “inactive”.

Which Potency does the source give for `Cc1cc(C)nc(NC(=S)N2CCN(c3ncccc3C#N)CC2)c1` here?
The Potency was “inactive”.

For `Cc1cc(C)nc(NC(=S)N2CCN(c3noc4ccccc34)CC2)c1`, which Potency is on record?
The Potency was “inactive”.

For `Cc1cc(C)nc(NC(=S)N2CCN(c3ccc(Cl)cc3C(F)(F)F)CC2)c1`, which Potency is on record?
The Potency was “inactive”.

For `Cc1cc(C)nc(NC(=S)N2CCN(c3ccc(C(F)(F)F)cc3[N+](=O)[O-])CC2)c1`, which Potency is on record?
Its Potency is “inactive”.

Which Potency does the source give for `Cc1cc(C)nc(NC(=S)N2CCN(c3ccc(C(=O)O)cc3)CC2)c1` here?
Its Potency is “inactive”.

For `COc1ccnc(NC(=S)N2CCN(c3ccc(Cl)cc3Cl)CC2)c1`, which Potency is on record?
The Potency was “inactive”.

For `Cc1cc(C)nc(NC(=S)N2CCN(c3cc(F)cc(F)c3)CC2)c1`, which Potency is on record?
The Potency was “inactive”.

Which Potency does the source give for `Cc1ccnc(NC(=S)N2CCCN(c3cccc(C(F)(F)F)c3)CC2)c1` here?
The Potency was 25 µM (active).

For `Cc1ccnc(NC(=S)N2CCN(c3ccc(Cl)c(Cl)c3)CC2)c1`, which Potency is on record?
The Potency was 28.1 µM (active).

Which Potency does the source give for `COc1ccnc(NC(=S)N2CCN(c3cccc(Cl)c3Cl)CC2)c1` here?
The Potency was “inactive”.

With `Cc1cc(NC(=S)N2CCN(c3cccc(C(F)(F)F)c3)CC2)nc2ccccc12` as the compound, how does the Potency read?
The Potency was “inactive”.

Which Potency does the source give for `COc1cc(NC(=S)N2CCN(c3cccc(C(F)(F)F)c3)CC2)nc2ccccc12` here?
The Potency was “inactive”.

With `FC(F)(F)c1cccc(N2CCN(C(=S)Nc3nccc4ccccc34)CC2)c1` as the compound, how does the Potency read?
The Potency was “inactive”.

Which Potency does the source give for `Cc1cc(C)nc(NC(=S)N2CCN(c3ccc4ncccc4c3[N+](=O)[O-])CC2)c1` here?
Its Potency is “inactive”.

With `COc1cccc(NC(=S)N2CCN(c3ccc(Cl)cc3Cl)CC2)n1` as the compound, how does the Potency read?
The Potency was “inactive”.

For `Cc1ccnc(NC(=S)N2CCN(c3cc(C(F)(F)F)cc(C(F)(F)F)c3)CC2)c1`, which Potency is on record?
Its Potency is 7.91 µM (active).

Which Potency does the source give for `Cc1cc(C)nc(NC(=S)N2CCN(c3ccsc3)CC2)c1` here?
The Potency was “inactive”.

With `COc1ccc(N2CCN(C(=S)Nc3cc(C)ccn3)CC2)cc1` as the compound, how does the Potency read?
The Potency was “inactive”.

With `Cc1cc(C)nc(NC(=S)N2CCN(c3cccc(S(C)(=O)=O)c3)CC2)c1` as the compound, how does the Potency read?
The Potency was “inactive”.

Which Potency does the source give for `COc1cccc(NC(=S)N2CCN(c3cccc(C(F)(F)F)n3)CC2)n1` here?
The Potency was “inactive”.

Which Potency does the source give for `Cc1ccnc(NC(=S)NCCN(C)c2cccc(C(F)(F)F)c2)c1` here?
The Potency was “inactive”.

With `CN(C)c1ccc2nc(NC(=S)N3CCN(c4cccc(C(F)(F)F)c4)CC3)sc2c1` as the compound, how does the Potency read?
The Potency was 8.88 µM (active).

For `COc1cccc(NC(=S)N2CCN(c3ccccc3C(F)(F)F)CC2)n1`, which Potency is on record?
The Potency was “inactive”.

For `COc1ccnc(NC(=S)N2CCN(c3ncc(C(F)(F)F)cc3Cl)CC2)c1`, which Potency is on record?
Its Potency is “inactive”.

For `COc1cccc(NC(=S)N2CCN(c3cccc(Cl)c3Cl)CC2)n1`, which Potency is on record?
Its Potency is “inactive”.

With `CCN1CCN(C(=S)c2ccc(O)cc2)CC1` as the compound, how does the Potency read?
Its Potency is “inactive”.
